Where a name gives a salt, the structure may show the parent alone.
Key:
Conditions in all cases: compound concentration in added solution (µM; 5 µl added to 20 µl cells): 10; 18 h
A431 [1] = assay: LBPA endosome anti-LBPA integrated intensity (sum per cell), Z-score; higher = more LBPA staining
In short: (§1)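 After 18 h on 5 µl of 10 µM compound solution in duplicate 384-well imaging plates, HeLa MZ or A431 cells, seeded at 3,500 per well in 20 µl, were fixed with 4% PFA. They were then labelled with 6C4 anti-LBPA antibody, filipin, propidium iodide and CellTracker green, and four 20× fields were recorded per well. Integrated LBPA or filipin intensity per cell, whole-cell or within LBPA endosomes, came from MetaXpress segmentation and was normalised to Z-scores in AcuityXpress.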

HeLa MZ [2] = assay: as above
In short: as §1

A431 [3] = assay: whole-cell filipin (free cholesterol) integrated intensity, Z-score; higher = more cholesterol staining
In short: as §1

HeLa MZ [4] = assay: as above
In short: as §1

A431 [5] = assay: filipin (cholesterol) integrated intensity within LBPA endosomes, Z-score; higher = more cholesterol in LBPA endosomes
In short: as §1

HeLa MZ [6] = assay: as above
In short: as §1

Compound | LBPA endosome anti-LBPA integrated intensity (z-score) (A431 [1]) | LBPA endosome anti-LBPA integrated intensity (z-score) (HeLa MZ [2]) | whole-cell filipin (z-score) (A431 [3]) | whole-cell filipin (z-score) (HeLa MZ [4]) | filipin (z-score) (A431 [5]) | filipin (z-score) (HeLa MZ [6])
CC(=O)NCCCS(=O)(=O)O [Acamprosate calcium] | -0.335 | 0.472 | -0.555 | -0.465 | -0.407 | -0.547
COc1ccc(C(=O)c2ccccc2)c(O)c1 [Oxybenzone] | -0.5 | -0.722 | -0.24 | 0.387 | -0.525 | -0.452
CC=CC(=O)N(CC)c1ccccc1C [Crotamiton] | -0.66 | -1.3 | -0.358 | -0.316 | -0.501 | -0.424
CO[C@H]1/C=C/O[C@@]2(C)Oc3c(C)c(O)c4c(O)c(c(/C=N/N5CCN(C)CC5)c(O)c4c3C2=O)NC(=O)/C(C)=C\C=C\[C@H](C)[C@H](O)[C@@H](C)[C@@H](O)[C@@H](C)[C@H](OC(C)=O)[C@@H]1C [Rifampicin] | -0.422 | -0.231 | -0.651 | -0.372 | -0.402 | -0.338
Cc1ccnc(NS(=O)(=O)c2ccc(N)cc2)n1 [Sulfamerazine] | -0.529 | -1.13 | -0.353 | -0.0674 | -0.45 | -0.567
CCCCCN(C)CCC(O)(P(=O)(O)O)P(=O)(O)O [Ibandronate sodium] | -0.326 | 0.467 | -0.0185 | 0.267 | -0.423 | -0.352
COC(=O)N/N=C/c1c[n+]([O-])c2ccccc2[n+]1[O-] [Carbadox] | -0.532 | -0.164 | -0.439 | -0.327 | -0.53 | -0.532
NC(=O)NC1NC(=O)NC1=O (centres undefined) [Allantoin] | -0.71 | -1.01 | -1.02 | -0.573 | -0.456 | -0.604
CC(C)(Sc1cc(C(C)(C)C)c(O)c(C(C)(C)C)c1)Sc1cc(C(C)(C)C)c(O)c(C(C)(C)C)c1 [Probucol] | -0.46 | -0.408 | -0.766 | -0.622 | -0.482 | -0.445
CCc1cc(C(N)=S)ccn1 [Ethionamide] | -0.517 | -0.148 | -0.588 | 0.221 | -0.493 | -0.459
CCCCCN(CCCCC)C(=O)C(CCC(=O)O)NC(=O)c1ccc(Cl)c(Cl)c1 (centres undefined) [Lorglumide sodium salt] | -0.556 | 0.0228 | -0.478 | -0.52 | -0.482 | -0.502
NC[C@H]1O[C@H](O[C@H]2[C@H](O)[C@@H](O[C@H]3O[C@H](CO)[C@@H](O)[C@H](N)[C@H]3O)[C@H](N)C[C@@H]2N)[C@H](N)C[C@@H]1O [Tobramycin] | -0.535 | -1.57 | -0.669 | -0.773 | -0.528 | -0.681
CO[C@H]1/C=C/O[C@@]2(C)Oc3c(C)c(O)c4c(O)c(c5c(nc6cc(C)ccn65)c4c3C2=O)NC(=O)/C(C)=C\C=C\[C@H](C)[C@H](O)[C@@H](C)[C@@H](O)[C@@H](C)[C@H](OC(C)=O)[C@@H]1C [Rifaximin] | -0.465 | -0.154 | 0.151 | 0.344 | -0.307 | -0.143
CO/N=C(\C(=O)N[C@@H]1C(=O)N2C(C(=O)O)=C(COC(C)=O)CS[C@H]12)c1csc(N)n1 [Cefotaxime sodium salt] | -0.36 | -0.201 | -0.822 | -0.63 | -0.554 | -0.583
CN(C)CCCN1c2ccccc2Sc2ccc(Cl)cc21 [Chlorpromazine hydrochloride] | 3.29 | 1.39 | 0.659 | 0.0307 | 2.35 | 1.67
C#C[C@]1(O)CC[C@H]2[C@@H]3CCC4=C(CCC(=O)C4)[C@H]3CC[C@@]21C [Norethynodrel] | -0.487 | -0.658 | -0.784 | -0.871 | -0.48 | -0.512
CC(CCc1ccccc1)NCC(O)c1ccc(O)c(C(N)=O)c1 (centres undefined) [Labetalol hydrochloride] | 0.794 | 1.06 | 1 | -0.0368 | 0.489 | 0.328
Nc1nc(=O)c2c([nH]1)NC[C@@H](CNc1ccc(C(=O)N[C@@H](CCC(=O)O)C(=O)O)cc1)N2C=O [Folinic acid calcium salt] | -0.476 | -0.265 | -0.437 | -0.13 | -0.451 | -0.42
CCCN[C@H]1CCc2nc(N)sc2C1 [Pramipexole] | -0.166 | 0.761 | 0.197 | 0.182 | -0.247 | -0.149
Cc1cc(N)c2ccccc2[n+]1CCCCCCCCCC[n+]1c(C)cc(N)c2ccccc21 [Dequalinium dichloride] | -0.351 | 0.0986 | -0.943 | 1.23 | -0.599 | -0.485
C[C@H]1NC(=O)NC1=O [Methylhydantoin-5-(D)] | -0.487 | -0.363 | -0.289 | -0.267 | -0.458 | -0.381
CCOC(=O)C1=C(C)NC(C)=C(C(=O)OC)C1c1cccc([N+](=O)[O-])c1 (centres undefined) [Nitrendipine] | -0.341 | 0.238 | -0.283 | 0.00443 | -0.327 | -0.297
Oc1c(Cl)cc(Cl)c2cccnc12 [Chloroxine] | -0.792 | -1.58 | -0.709 | -1.27 | -0.75 | -0.803
CCN(CCO)CCCC(C)Nc1ccnc2cc(Cl)ccc12 (centres undefined) [Hydroxychloroquine sulfate] | 0.14 | 1.98 | -0.556 | 0.249 | -0.241 | 0.821

Reference: the supplement of paper PMC6607015
